# The entries come from a sample that favours the strongest signals as a whole.
# How the values were obtained:
# Assay in all cases: glycan array binding signal (z-score within array); higher = stronger binding
# Conditions in all cases: glycan notation: IUPAC condensed, linker removed
# [1] = target: Fuc(a1-2)Gal(b1-3)GlcNAc(b1-3)GalNAc
# Method in brief: (§1)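 Columns mapping to the same glycan were averaged after glycan names were converted to IUPAC-condensed notation. The data come from 3228 arrays in the Consortium for Functional Glycomics database, limited to those with an available protein sequence. Binding is reported as a within-array Z-score averaged across arrays of one protein sequence and across linkers.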
# [2] = target: Fuc(a1-2)Gal(b1-3)[Fuc(a1-4)]GlcNAc
# Method in brief: as §1
# [3] = target: Fuc(a1-2)Gal(b1-4)GlcNAc(b1-6)GalNAc
# Method in brief: as §1
# [4] = target: Fuc(a1-2)Gal(b1-4)[Fuc(a1-3)]GlcNAc(b1-3)Gal(b1-4)[Fuc(a1-3)]GlcNAc(b1-3)Gal(b1-4)[Fuc(a1-3)]GlcNAc
# Method in brief: as §1
# [5] = target: Fuc(a1-2)[Gal(a1-3)]Gal(b1-3)GlcNAc
# Method in brief: as §1
# [6] = target: Fuc(a1-2)[Gal(a1-3)]Gal(b1-4)GlcNAc
# Method in brief: as §1
# [7] = target: Fuc(a1-2)[Gal(a1-3)]Gal(b1-4)[Fuc(a1-3)]GlcNAc
# Method in brief: as §1
# [8] = target: Fuc(a1-2)[GalNAc(a1-3)]Gal(b1-4)GlcNAc(b1-2)Man
# Method in brief: as §1
# [9] = target: Fuc(a1-2)[GalNAc(b1-3)]Gal
# Method in brief: as §1
# [10] = target: Fuc(a1-3)[Gal(b1-4)]GlcNAc(b1-3)GalNAc
# Method in brief: as §1
# [11] = target: Gal(a1-3)Gal(b1-3)GlcNAc
# Method in brief: as §1
# [12] = target: Gal(a1-3)Gal(b1-4)[Fuc(a1-3)]GlcNAc
# Method in brief: as §1
# [13] = target: Gal(b1-3)Gal
# Method in brief: as §1
# [14] = target: Gal(b1-3)GlcNAc
# Method in brief: as §1
# [15] = target: Gal(b1-3)GlcNAc(b1-3)Gal(b1-4)GlcNAc(b1-2)[Gal(b1-3)GlcNAc(b1-3)Gal(b1-4)GlcNAc(b1-6)]Man(a1-6)[Gal(b1-3)GlcNAc(b1-3)Gal(b1-4)GlcNAc(b1-2)Man(a1-3)]Man(b1-4)GlcNAc(b1-4)[Fuc(a1-6)]GlcNAc
# Method in brief: as §1
# [16] = target: Gal(b1-3)GlcNAc(b1-3)Gal(b1-4)GlcNAc(b1-6)[Gal(b1-3)GlcNAc(b1-3)]Gal(b1-4)Glc
# Method in brief: as §1
# [17] = target: Gal(b1-4)Gal
# Method in brief: as §1
# [18] = target: Gal(b1-4)GlcNAc(b1-2)Man(a1-3)[Gal(b1-4)GlcNAc(b1-2)Man(a1-6)]Man(b1-4)GlcNAc(b1-4)[Fuc(a1-6)]GlcNAc
# Method in brief: as §1
# [19] = target: Gal(b1-4)GlcNAc(b1-2)Man(a1-3)[Gal(b1-4)GlcNAc(b1-2)Man(a1-6)][GlcNAc(b1-4)]Man(b1-4)GlcNAc(b1-4)[Fuc(a1-6)]GlcNAc
# Method in brief: as §1
# [20] = target: Gal(b1-4)GlcNAc(b1-2)[Gal(b1-4)GlcNAc(b1-4)]Man(a1-3)[GlcNAc(b1-4)][Gal(b1-4)GlcNAc(b1-2)Man(a1-6)]Man(b1-4)GlcNAc(b1-4)GlcNAc
# Method in brief: as §1
# [21] = target: Gal(b1-4)GlcNAc(b1-2)[Gal(b1-4)GlcNAc(b1-6)]Man(a1-6)[GlcNAc(b1-4)][Gal(b1-4)GlcNAc(b1-2)[Gal(b1-4)GlcNAc(b1-4)]Man(a1-3)]Man(b1-4)GlcNAc(b1-4)[Fuc(a1-6)]GlcNAc
# Method in brief: as §1
# [22] = target: Gal(b1-4)GlcNAc(b1-3)Gal(b1-4)GlcNAc(b1-2)Man(a1-3)[Gal(b1-4)GlcNAc(b1-3)Gal(b1-4)GlcNAc(b1-2)Man(a1-6)]Man(b1-4)GlcNAc(b1-4)[Fuc(a1-6)]GlcNAc
# Method in brief: as §1
# [23] = target: Gal(b1-4)GlcNAc(b1-3)Gal(b1-4)GlcNAc(b1-3)Gal(b1-4)GlcNAc(b1-3)Gal(b1-4)GlcNAc(b1-2)Man(a1-3)[Gal(b1-4)GlcNAc(b1-3)Gal(b1-4)GlcNAc(b1-3)Gal(b1-4)GlcNAc(b1-3)Gal(b1-4)GlcNAc(b1-2)Man(a1-6)]Man(b1-4)GlcNAc(b1-4)GlcNAc
# Method in brief: as §1
# [24] = target: Gal(b1-4)GlcNAc(b1-3)Gal(b1-4)GlcNAc(b1-3)Gal(b1-4)GlcNAc(b1-3)Gal(b1-4)GlcNAc(b1-2)Man(a1-3)[Gal(b1-4)GlcNAc(b1-3)Gal(b1-4)GlcNAc(b1-3)Gal(b1-4)GlcNAc(b1-3)Gal(b1-4)GlcNAc(b1-2)Man(a1-6)]Man(b1-4)GlcNAc(b1-4)[Fuc(a1-6)]GlcNAc
# Method in brief: as §1
# [25] = target: Gal(b1-4)GlcNAc(b1-3)Gal(b1-4)GlcNAc(b1-3)Gal(b1-4)GlcNAc(b1-3)Gal(b1-4)GlcNAc(b1-3)Gal(b1-4)GlcNAc(b1-2)Man(a1-3)[Gal(b1-4)GlcNAc(b1-3)Gal(b1-4)GlcNAc(b1-3)Gal(b1-4)GlcNAc(b1-3)Gal(b1-4)GlcNAc(b1-3)Gal(b1-4)GlcNAc(b1-2)Man(a1-6)]Man(b1-4)GlcNAc(b1-4)[Fuc(a1-6)]GlcNAc
# Method in brief: as §1
# [26] = target: Gal(b1-4)GlcNAc(b1-3)Gal(b1-4)GlcNAc(b1-3)Gal(b1-4)GlcNAc(b1-3)Gal(b1-4)GlcNAc(b1-3)Gal(b1-4)GlcNAc(b1-2)[Gal(b1-4)GlcNAc(b1-3)Gal(b1-4)GlcNAc(b1-3)Gal(b1-4)GlcNAc(b1-3)Gal(b1-4)GlcNAc(b1-3)Gal(b1-4)GlcNAc(b1-6)]Man(a1-6)[Gal(b1-4)GlcNAc(b1-3)Gal(b1-4)GlcNAc(b1-3)Gal(b1-4)GlcNAc(b1-3)Gal(b1-4)GlcNAc(b1-3)Gal(b1-4)GlcNAc(b1-2)Man(a1-3)]Man(b1-4)GlcNAc(b1-4)[Fuc(a1-6)]GlcNAc
# Method in brief: as §1
# [27] = target: Gal(b1-4)GlcNAc(b1-3)GalNAc
# Method in brief: as §1
# [28] = target: Gal3S6S(b1-4)GlcNAc6S
# Method in brief: as §1
binder,measurement,setting,value
"AFL5 (Aspergillus fumigatus), Q4WB00 (protein) MDNFMEMTKKLGHQPELLRLRALDATYDDALEGKLVVAPLDMSEPGKKILDSGTADGTWLRNVRSKQSVPHDYYGSDVEGELFPKDPDGITYFAHSFKDPWPQQYLGFFDLVHIRGSLAGSAPEGPAPVIQNLTTLLKPGGWVQLMEMNAFSPPPNGPAMTDFAKMASEMFTGIGVGDFANNNKSMLEDAGLKNVQEKRVIVNLGKKAKPELHDQSIHGVTGPIVPLTSVARTVKSSFTGEQLDALPARVKEELETEGGQVEMIIAFGQKA",glycan array binding signal (z-score),[1],-0.31
same,glycan array binding signal (z-score),[2],-0.036
same,glycan array binding signal (z-score),[3],-0.782
same,glycan array binding signal (z-score),[4],-0.555
same,glycan array binding signal (z-score),[5],-0.252
same,glycan array binding signal (z-score),[6],-0.456
same,glycan array binding signal (z-score),[7],-0.109
same,glycan array binding signal (z-score),[8],-0.322
same,glycan array binding signal (z-score),[9],-0.258
same,glycan array binding signal (z-score),[10],-0.016
same,glycan array binding signal (z-score),[11],-0.285
same,glycan array binding signal (z-score),[12],21.5
same,glycan array binding signal (z-score),[13],-0.063
same,glycan array binding signal (z-score),[14],-0.272
same,glycan array binding signal (z-score),[15],1.17
same,glycan array binding signal (z-score),[16],-0.412
same,glycan array binding signal (z-score),[17],-0.502
same,glycan array binding signal (z-score),[18],0.004
same,glycan array binding signal (z-score),[19],-0.411
same,glycan array binding signal (z-score),[20],-0.134
same,glycan array binding signal (z-score),[21],3.2
same,glycan array binding signal (z-score),[22],1.35
same,glycan array binding signal (z-score),[23],0.075
same,glycan array binding signal (z-score),[24],1.69
same,glycan array binding signal (z-score),[25],1.46
same,glycan array binding signal (z-score),[26],1.6
same,glycan array binding signal (z-score),[27],-0.561
same,glycan array binding signal (z-score),[28],0.29
